Measured values taken from PubChem BioAssay AID1159580 (chemical genetic matrix, 2015).
Out of some 5,500 compounds screened, about 2,000 (36%) were called active. About 18% were inconclusive and are not listed. Some of the results follow. Values without a mark were called inactive. Rule as the data show it: active = normalized growth mostly below about 0.91 (no sharp cut-off); inconclusive = no clear call, values can overlap the other calls; inactive = mostly above about 0.92.

Experiment: chemical genetic growth profiling, strain panel (AID 1159580);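 also: tested at 20 µM; growth read once vehicle control cultures reached saturation at 30 °C; 1 = growth at the plate median or of vehicle wells; lower values mean less growth of the strain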
Conditions: growth OD

SMILES: COc1c(OC)c2occc2c2oc(=O)ccc12
- normalized growth (S. cerevisiae deletion strains, locus YJR066W, strain TOR1, stronger effect = lower value): 0.929
- normalized growth (S. cerevisiae deletion strains, locus YKL009W, strain mrt4, stronger effect = lower value): 0.957
- normalized growth (S. cerevisiae deletion strains, locus YKL068W, stronger effect = lower value): 0.978
- normalized growth (S. cerevisiae deletion strains, locus YKL085W, strain MDH1 (second series), stronger effect = lower value): 0.97
- normalized growth (S. cerevisiae deletion strains, locus YKL085W, strain MDH1, stronger effect = lower value): 0.97
- normalized growth (S. cerevisiae deletion strains, locus YKL160W, strain elf1, stronger effect = lower value): 0.942
- normalized growth (S. cerevisiae deletion strains, locus YKL190W, strain CNB1, stronger effect = lower value): 0.965
- normalized growth (S. cerevisiae deletion strains, locus YKR001C, strain vps1, stronger effect = lower value): 0.644 (active)
- normalized growth (S. cerevisiae deletion strains, locus YKR026C, strain gcn3, stronger effect = lower value): 0.967
- normalized growth (S. cerevisiae deletion strains, locus YKR091W, strain srl3, stronger effect = lower value): 0.985
- normalized growth (S. cerevisiae deletion strains, locus YLL001W, strain dnm1, stronger effect = lower value): 0.993
- normalized growth (S. cerevisiae deletion strains, locus YLL026W, stronger effect = lower value): 0.991
- normalized growth (S. cerevisiae deletion strains, locus YLL041C, strain sdh2, stronger effect = lower value): 0.975
- normalized growth (S. cerevisiae deletion strains, locus YLR027C, strain aat2, stronger effect = lower value): 0.964
- normalized growth (S. cerevisiae deletion strains, locus YLR039C, strain RIC1, stronger effect = lower value): 0.68
- normalized growth (S. cerevisiae deletion strains, locus YLR058C, strain SHM2, stronger effect = lower value): 0.96
- normalized growth (S. cerevisiae deletion strains, locus YLR102C, strain apc9, stronger effect = lower value): 0.983
- normalized growth (S. cerevisiae deletion strains, locus YLR113W, strain HOG1, stronger effect = lower value): 0.958
- normalized growth (S. cerevisiae deletion strains, locus YLR221C, strain rsa3, stronger effect = lower value): 0.952
- normalized growth (S. cerevisiae deletion strains, locus YLR258W, strain gsy2, stronger effect = lower value): 0.988
- normalized growth (S. cerevisiae deletion strains, locus YLR262C, strain YPT6 (second series), stronger effect = lower value): 0.939
- normalized growth (S. cerevisiae deletion strains, locus YLR262C, strain YPT6, stronger effect = lower value): 0.79
- normalized growth (S. cerevisiae deletion strains, locus YLR268W, strain sec22, stronger effect = lower value): 0.927
- normalized growth (S. cerevisiae deletion strains, locus YLR320W, strain mms22, stronger effect = lower value): 0.895
- normalized growth (S. cerevisiae deletion strains, locus YLR330W, strain CHS5, stronger effect = lower value): 0.939
- normalized growth (S. cerevisiae deletion strains, locus YLR342W, strain FKS1 (second series), stronger effect = lower value): 0.95
- normalized growth (S. cerevisiae deletion strains, locus YLR342W, strain FKS1, stronger effect = lower value): 0.992
- normalized growth (S. cerevisiae deletion strains, locus YLR357W, strain rsc2, stronger effect = lower value): 1.01
- normalized growth (S. cerevisiae deletion strains, locus YLR370C, strain arc18, stronger effect = lower value): 0.982
- normalized growth (S. cerevisiae deletion strains, locus YLR371W, strain rom2, stronger effect = lower value): 0.816 (active)
- normalized growth (S. cerevisiae deletion strains, locus YLR384C, strain iki3, stronger effect = lower value): 0.991
- normalized growth (S. cerevisiae deletion strains, locus YLR418C, strain cdc73, stronger effect = lower value): 0.754 (active)
- normalized growth (S. cerevisiae deletion strains, locus YML016C, strain PPZ1, stronger effect = lower value): 0.936
- normalized growth (S. cerevisiae deletion strains, locus YML032C, strain rad52, stronger effect = lower value): 0.915
- normalized growth (S. cerevisiae deletion strains, locus YML120C, strain ndi1, stronger effect = lower value): 0.948
- normalized growth (S. cerevisiae deletion strains, locus YML124C, strain tub3, stronger effect = lower value): 0.968
- normalized growth (S. cerevisiae deletion strains, locus YMR058W, strain fet3, stronger effect = lower value): 0.971
- normalized growth (S. cerevisiae deletion strains, locus YMR078C, strain ctf18, stronger effect = lower value): 0.955
- normalized growth (S. cerevisiae deletion strains, locus YMR125W, strain sto1, stronger effect = lower value): 1.01
- normalized growth (S. cerevisiae deletion strains, locus YMR129W, stronger effect = lower value): 0.986
- normalized growth (S. cerevisiae deletion strains, locus YMR205C, strain PFK2, stronger effect = lower value): 0.987
- normalized growth (S. cerevisiae deletion strains, locus YMR223W, strain ubp8, stronger effect = lower value): 0.933
- normalized growth (S. cerevisiae deletion strains, locus YMR231W, strain pep5, stronger effect = lower value): 0.987
- normalized growth (S. cerevisiae deletion strains, locus YMR263W, strain SAP30, stronger effect = lower value): 0.916
- normalized growth (S. cerevisiae deletion strains, locus YMR307W, strain GAS1, stronger effect = lower value): 0.816
- normalized growth (S. cerevisiae deletion strains, locus YNL067W, strain RPL9B, stronger effect = lower value): 0.941
- normalized growth (S. cerevisiae deletion strains, locus YNL071W, strain lat1, stronger effect = lower value): 0.929
- normalized growth (S. cerevisiae deletion strains, locus YNL183C, strain NPR1, stronger effect = lower value): 0.921
- normalized growth (S. cerevisiae deletion strains, locus YNL209W, strain ssb2, stronger effect = lower value): 0.976
- normalized growth (S. cerevisiae deletion strains, locus YNL233W, strain BNI4, stronger effect = lower value): 0.872
- normalized growth (S. cerevisiae deletion strains, locus YNL248C, strain rpa49, stronger effect = lower value): 0.906
- normalized growth (S. cerevisiae deletion strains, locus YNL250W, strain rad50, stronger effect = lower value): 0.989
- normalized growth (S. cerevisiae deletion strains, locus YNL271C, strain bni1, stronger effect = lower value): 0.965
- normalized growth (S. cerevisiae deletion strains, locus YNL298W, strain CLA4, stronger effect = lower value): 0.95
- normalized growth (S. cerevisiae deletion strains, locus YNL307C, strain MCK1, stronger effect = lower value): 0.859 (active)
- normalized growth (S. cerevisiae deletion strains, locus YNL322C, strain KRE1 (second series), stronger effect = lower value): 0.986
- normalized growth (S. cerevisiae deletion strains, locus YNL322C, strain KRE1, stronger effect = lower value): 0.973
- normalized growth (S. cerevisiae deletion strains, locus YNR049C, strain mso1, stronger effect = lower value): 0.985
- normalized growth (S. cerevisiae deletion strains, locus YNR052C, strain pop2, stronger effect = lower value): 0.948
- normalized growth (S. cerevisiae deletion strains, locus YOL012C, strain htz1): 0.5
- normalized growth (S. cerevisiae deletion strains, locus YOL147C, strain pex11, stronger effect = lower value): 0.958
- normalized growth (S. cerevisiae deletion strains, locus YOR001W, strain rrp6, stronger effect = lower value): 0.936
- normalized growth (S. cerevisiae deletion strains, locus YOR061W, strain CKA2, stronger effect = lower value): 0.962
- normalized growth (S. cerevisiae deletion strains, locus YOR069W, strain VPS5, stronger effect = lower value): 0.968
- normalized growth (S. cerevisiae deletion strains, locus YOR070C, strain gyp1, stronger effect = lower value): 0.977
- normalized growth (S. cerevisiae deletion strains, locus YOR080W, strain dia2, stronger effect = lower value): 0.98
- normalized growth (S. cerevisiae deletion strains, locus YOR083W, strain WHI5, stronger effect = lower value): 0.908
- normalized growth (S. cerevisiae deletion strains, locus YOR106W, strain vam3, stronger effect = lower value): 0.946
- normalized growth (S. cerevisiae deletion strains, locus YOR136W, strain idh2, stronger effect = lower value): 0.995
- normalized growth (S. cerevisiae deletion strains, locus YOR144C, strain elg1, stronger effect = lower value): 0.954
- normalized growth (S. cerevisiae deletion strains, locus YOR184W, strain ser1, stronger effect = lower value): 0.859 (active)
- normalized growth (S. cerevisiae deletion strains, locus YOR231W, strain MKK1, stronger effect = lower value): 0.956
- normalized growth (S. cerevisiae deletion strains, locus YOR265W, strain rbl2, stronger effect = lower value): 0.985
- normalized growth (S. cerevisiae deletion strains, locus YOR270C, strain vph1, stronger effect = lower value): 0.857
- normalized growth (S. cerevisiae deletion strains, locus YOR290C, strain snf2, stronger effect = lower value): 0.944
- normalized growth (S. cerevisiae deletion strains, locus YOR316C, strain cot1, stronger effect = lower value): 0.985
- normalized growth (S. cerevisiae deletion strains, locus YPL051W, strain arl3, stronger effect = lower value): 0.933
- normalized growth (S. cerevisiae deletion strains, locus YPL055C, strain LGE1, stronger effect = lower value): 0.87
- normalized growth (S. cerevisiae deletion strains, locus YPL078C, strain atp4, stronger effect = lower value): 0.932
- normalized growth (S. cerevisiae deletion strains, locus YPL106C, strain sse1, stronger effect = lower value): 0.94
- normalized growth (S. cerevisiae deletion strains, locus YPL240C, strain hsp82, stronger effect = lower value): 0.958
- normalized growth (S. cerevisiae deletion strains, locus YPL241C, strain CIN2, stronger effect = lower value): 0.941
- normalized growth (S. cerevisiae deletion strains, locus YPL256C, strain CLN2, stronger effect = lower value): 0.973
- normalized growth (S. cerevisiae deletion strains, locus YPR119W, strain clb2, stronger effect = lower value): 0.98
- normalized growth (S. cerevisiae deletion strains, locus YPR141C, strain kar3, stronger effect = lower value): 0.985
- normalized growth (S. cerevisiae deletion strains, locus YPR163C, strain tif3, stronger effect = lower value): 0.917
- normalized growth (S. cerevisiae deletion strains, locus YPR167C, strain met16, stronger effect = lower value): 0.96
- normalized growth (S. cerevisiae deletion strains, strain wtn01, stronger effect = lower value): 0.957
- normalized growth (S. cerevisiae strains, strain wild type, stronger effect = lower value): 0.967
